SMILES strings stand for the structures. In all, about 310,000 compounds went through this assay and about 14,000 (4.5%) showed an effect of 50% or more. The effect is printed as a negative number. What follows is part of a selection rich in strong results, with near analogues and random picks from the rest.
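Also: peak tail current of the secondary pulse compared with the same well before compound.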

human ether-à-go-go-related gene (hERG) potassium channel, sequence (Q12809 whole entry, looked up): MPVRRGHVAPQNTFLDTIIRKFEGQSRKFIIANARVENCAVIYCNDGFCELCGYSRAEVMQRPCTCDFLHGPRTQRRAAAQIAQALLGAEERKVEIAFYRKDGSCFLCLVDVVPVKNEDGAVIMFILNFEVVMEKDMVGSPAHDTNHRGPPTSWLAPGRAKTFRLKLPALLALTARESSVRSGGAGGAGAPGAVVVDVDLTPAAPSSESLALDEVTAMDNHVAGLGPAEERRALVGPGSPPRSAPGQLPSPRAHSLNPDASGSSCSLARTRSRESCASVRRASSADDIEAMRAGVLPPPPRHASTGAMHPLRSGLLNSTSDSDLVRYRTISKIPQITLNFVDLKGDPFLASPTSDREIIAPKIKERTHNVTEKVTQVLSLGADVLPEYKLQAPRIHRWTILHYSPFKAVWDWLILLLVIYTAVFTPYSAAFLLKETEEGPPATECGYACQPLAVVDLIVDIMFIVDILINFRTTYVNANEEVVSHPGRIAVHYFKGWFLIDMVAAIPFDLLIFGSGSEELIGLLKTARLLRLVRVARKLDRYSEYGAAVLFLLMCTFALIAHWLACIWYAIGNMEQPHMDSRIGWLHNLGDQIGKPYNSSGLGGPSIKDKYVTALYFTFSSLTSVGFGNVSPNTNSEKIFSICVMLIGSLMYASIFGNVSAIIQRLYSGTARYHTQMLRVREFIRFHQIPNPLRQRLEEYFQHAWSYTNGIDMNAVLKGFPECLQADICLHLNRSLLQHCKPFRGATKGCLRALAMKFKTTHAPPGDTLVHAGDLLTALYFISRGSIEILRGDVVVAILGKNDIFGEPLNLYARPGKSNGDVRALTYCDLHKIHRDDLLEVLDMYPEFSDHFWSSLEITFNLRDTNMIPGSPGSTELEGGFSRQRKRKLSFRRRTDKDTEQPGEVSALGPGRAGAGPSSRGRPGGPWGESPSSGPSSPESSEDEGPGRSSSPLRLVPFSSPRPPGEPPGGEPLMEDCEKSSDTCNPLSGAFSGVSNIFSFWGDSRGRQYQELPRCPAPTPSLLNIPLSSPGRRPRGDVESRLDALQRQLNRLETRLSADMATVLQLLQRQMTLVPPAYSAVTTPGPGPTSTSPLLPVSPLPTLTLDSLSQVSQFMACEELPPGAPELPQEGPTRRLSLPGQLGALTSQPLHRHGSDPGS

This test addresses human ether-à-go-go-related gene (hERG) potassium channel (human, UniProt Q12809). Description: primary screen, population patch clamp on CHO cells stably expressing hERG; higher = less effect of the substance.
As for `Cc1ccc(/C=C2/C(=O)NC(=O)N(Cc3ccc(F)cc3)C2=O)o1`, the “hERG current change (%, negative = inhibition) at 10uM” value worked out at 19.6%. Turning to `Cc1cc(N/N=C/c2ccccc2O)nc(N2CCOCC2)n1`, the “hERG current change (%, negative = inhibition) at 10uM” value is given as 6.96%. In the case of `COc1ccccc1CC(=O)N1CCN(c2cccc(C(F)(F)F)c2)CC1`, the “hERG current change (%, negative = inhibition) at 10uM” value is listed as -9.71%. Consider `NC(=O)[C@H]1CC2(CC(c3cccc(NC(=O)CC(c4ccccc4)c4ccccc4)c3)=NO2)CN1C(=O)C(c1ccccc1)c1ccccc1` (stereo partly shown), for which the “hERG current change (%, negative = inhibition) at 10uM” value is 8.82%. As for `O=C(COc1ccccc1)Nc1cccc(-c2nc3cc4ccccc4cc3[nH]2)c1`, the figure is -9.82%. In the case of `CCCC[C@@H]1CNC(=S)N1CCC12CC3CC(CC(C3)C1)C2`, the “hERG current change (%, negative = inhibition) at 10uM” value came to 18.9%.

For `CCCNC(=O)c1onc(CSc2ccc(Cl)cc2)c1C(=O)NCCOC`, the “hERG current change (%, negative = inhibition) at 10uM” value was -19.7%. As for `COc1ccc(OCC(N)=O)cc1`, the figure is 8.9%; as for `CCOc1ccc(N(CC(=O)NCCc2ccc(OC)cc2)S(C)(=O)=O)cc1`, -0.0301%; as for `CCc1nnc(NC(=O)CN2CCN(C(=O)c3ccccc3)CC2)s1`, 14.7%.

Take `Cc1ccc(OCCCCNC2CCCCC2)c(C)c1.O=C(O)C(=O)O`: the “hERG current change (%, negative = inhibition) at 10uM” value was determined as -42.8%. On to `O=C(CCNC(=O)c1ccc([N+](=O)[O-])cc1)Nc1cc(Cl)ccc1N1CCOCC1`, for which the “hERG current change (%, negative = inhibition) at 10uM” value is listed as -69.9%. The same measure for `C/C(=N\N1CCN(c2ccc(Cl)cc2)CC1)c1cccc([N+](=O)[O-])c1`: -12.4%.

Consider `CCn1cc(S(=O)(=O)N2CCN(c3ccc(Cl)cc3)CC2)cn1`, for which the “hERG current change (%, negative = inhibition) at 10uM” value is 7.96%. The same measure for `COc1cc2c(cc1OC)C(C)N(C(=O)Nc1ccc(F)cc1)CC2` (stereo not shown): 10.6%.

`COCCNc1c2c(c(C#N)c3nc4ccccc4n13)CCCC2`: the “hERG current change (%, negative = inhibition) at 10uM” value is listed as -44.1%. Consider `COC(=O)c1ccc(CN2CCC(Oc3cccc(C(=O)N4CCOCC4)c3)CC2)cc1`, for which the “hERG current change (%, negative = inhibition) at 10uM” value is on record as -22.7%. The same measure for `COc1cc(/C=N/NC(=O)c2nnn(-c3nonc3N)c2C(C)C)ccc1O`: -2.72%; for `CC(c1nnc(SCC(=O)N2CC(=O)Nc3ccccc32)n1Cc1ccccc1)N(C)C` (stereo not shown): 5.73%. The same measure for `COc1ccc(C2(c3ccc(O)cc3O)CC(c3ccccc3Cl)NC(=S)N2)cc1` (stereo not shown): -15%. Regarding `CCCOc1cccc(C(=O)Nc2ccc3c(c2)OCCO3)c1`, the “hERG current change (%, negative = inhibition) at 10uM” value is 0.786%. Turning to `Br.CCn1c(=N)n(CC(=O)c2ccc(OC)cc2)c2ccccc21`, the “hERG current change (%, negative = inhibition) at 10uM” value was -18.6%. `Cc1sc2ncnc(N3CCN(C(=O)c4ccco4)CC3)c2c1C`: the “hERG current change (%, negative = inhibition) at 10uM” value is recorded as -61.8%. As for `N=c1c(C(=O)NCc2ccco2)cc2c(=O)n3ccccc3nc2n1CC1CCCO1` (stereo not shown), the “hERG current change (%, negative = inhibition) at 10uM” value was -76%. Regarding `CCCCS(=O)CC(COC)OC(=O)c1ccccc1` (stereo not shown), the “hERG current change (%, negative = inhibition) at 10uM” value is 2.46%. As for `CCCN1CCN(CC(=O)Nc2cc(OCC)ccc2OCC)CC1.Cl`, the figure is -57.6%. With `CCN(CCCNC(=O)COc1cc(=O)n(C)c2ccccc12)c1cccc(C)c1`, the “hERG current change (%, negative = inhibition) at 10uM” value is -51%. The same measure for `Cc1ccc(-n2nc(C(=O)N3CCN(C)CC3)c3c4ccccc4n(C)c3c2=O)cc1`: 5.61%; for `COc1ccccc1NC(=O)CN1CCN(CC(=O)Nc2ccc(S(N)(=O)=O)cc2)CC1`: -27.8%; for `S=C(NCCc1ccccc1)N1CCN(C2CCCCC2)CC1`: -63.4%.

As for `COc1ccc(/C(O)=C/C(=O)C(=O)Nc2c(C)n(C)n(-c3ccccc3)c2=O)cc1`, the “hERG current change (%, negative = inhibition) at 10uM” value is recorded as 8.01%. The same measure for `CCn1cc(C(=O)N2CCc3ccccc32)c(=O)c2cc(S(=O)(=O)N3CCCCCC3)ccc21`: -67.1%; for `CC1C2CC(C(CN(C)C)/C2=N/O)C1(C)C` (stereo not shown): -9.04%. The same measure for `CCN(CC)C(=O)C1CCCN(Cc2ccc3c(c2)OCO3)C1` (stereo not shown): 10%. As for `Cc1oc2c(c(=O)c1C)C(=O)CC(c1ccccc1)C2` (stereo not shown), the figure is -23.7%; as for `CCOc1cc(/C=C(/C#N)c2nc3ccccc3[nH]2)ccc1OCc1ccc(C(=O)O)o1`, 3.75%; as for `Cc1onc(-c2ccccc2)c1C(=O)NC(C)c1ccc2c(c1)OCO2` (stereo not shown), 27.7%. For `O=C(COC(=O)c1ccc(Sc2ccccc2)c([N+](=O)[O-])c1)NC1CCS(=O)(=O)C1` (stereo not shown), the “hERG current change (%, negative = inhibition) at 10uM” value was -83.3%.

In the case of `N#Cc1c(-c2ccccc2)cc(-c2ccccc2)nc1SCCC(=O)O`, the “hERG current change (%, negative = inhibition) at 10uM” value is 18.4%. `Cc1[nH]nc(-c2ccc(OCc3cnn(-c4ccccc4)c3)cc2O)c1Oc1ccc(F)cc1`: the “hERG current change (%, negative = inhibition) at 10uM” value is on record as 22.6%. The same measure for `Cc1cccc(N(CC(=O)NCCSCc2ccccc2)S(C)(=O)=O)c1C`: -17.4%. The same measure for `COc1cc(/C=C/c2cccc[n+]2C)ccc1OCC(=O)Nc1ccccc1C.[I-]`: 8.13%; for `Oc1ccc(CN2CCc3ccccc3C2)c2cccnc12`: -48.8%; for `O=C(c1ccc(CNS(=O)(=O)c2ccccc2)cc1)N1CCN(c2ccccn2)CC1`: -28.5%. Turning to `O=[N+]([O-])c1ccc(C2=CSC3=NCCN23)cc1`, the “hERG current change (%, negative = inhibition) at 10uM” value came to -32.9%. The same measure for `COC(=O)c1[nH]c2ccccc2c1NC(=O)CN1CCN(c2cccc(Cl)c2)CC1`: 6.84%. Regarding `COc1ccc(C2(C(=O)NCCCN(C)C)CCOCC2)cc1`, the “hERG current change (%, negative = inhibition) at 10uM” value is 7.45%. The same measure for `O=C(NCc1ccc(F)cc1)C1CCN(c2cnccn2)CC1`: -64.9%; for `O=[N+]([O-])c1ccc(CN2CCC(Cc3ccccc3)CC2)cc1`: -55.1%; for `COc1cc(CC(=O)OCC(=O)Nc2ncc(Cl)cc2Cl)cc(OC)c1OC`: 7.58%.

On to `Cn1cnc2cc(NCc3ccccc3O)ccc21`, for which the “hERG current change (%, negative = inhibition) at 10uM” value was 6.3%. As for `COc1ccccc1N1CCN(CCCCOc2c(OC)cccc2OC)CC1.O=C(O)C(=O)O`, the figure is -57.9%; as for `Cc1ccc(-n2c(O)c(/C=N/c3ncc(Br)cc3Br)c(=O)[nH]c2=O)cc1`, 2.79%; as for `Cc1ccc(-n2cc(CNCCc3cscn3)c(-c3ccc(F)cc3)n2)cc1`, -59%. On to `Cc1ccc(-c2nc(CN(C)C(C3CC3)C3CC3)c(C)o2)cc1`, for which the “hERG current change (%, negative = inhibition) at 10uM” value is -56.6%. As to `O=C(c1ccc(CN2CCc3ccccc3C2)cc1)N1CCN(c2ccccc2)CC1`, the “hERG current change (%, negative = inhibition) at 10uM” value was -46.3%. The same measure for `O=C(NCc1cccs1)C(=O)NCC1OCCCN1S(=O)(=O)c1cccs1` (stereo not shown): -15.3%.

For `CCN(CC)CCNC(=O)Cn1c(C)cc2ccccc2c1=O`, the “hERG current change (%, negative = inhibition) at 10uM” value was 1.83%. The same measure for `COc1ccc(/C(O)=C2/C(=O)C(=O)N(CCN(C)C)C2c2cccnc2)cc1C` (stereo not shown): 1.58%; for `COc1ccccc1CNC(=O)c1c(O)c2cc(OC)c(OC)cc2[nH]c1=O`: 6.86%. As for `O=C(COc1ccc([N+](=O)[O-])cc1)Nc1ccc(S(=O)(=O)N2CCOCC2)cc1`, the figure is -53.8%; as for `CC[N+](CC)(CC#Cc1ccccc1)CC(=O)c1ccc(Cl)cc1`, -60.3%; as for `COc1ccc(-c2nc(CN3CCN(Cc4cccc(F)c4)CC3)c(C)o2)cc1`, -46.6%. As for `Cc1cccc(-n2ncc3c(NCc4ccccc4)ncnc32)c1`, the figure is 12%.

In the case of `CCc1ccc(CN2CCCC(CNS(=O)(=O)c3ccc(OC)cc3)C2)cc1` (stereo not shown), the “hERG current change (%, negative = inhibition) at 10uM” value was -69.8%. As for `Cn1ncc2c(Nc3ccc(O)cc3)nc(Cl)nc21`, the figure is 5.53%. With `CCOC(=O)N1CCN(/C=C(\C#N)c2nc3ccccc3s2)CC1`, the “hERG current change (%, negative = inhibition) at 10uM” value was -58.5%. Regarding `Cl.O=[N+]([O-])c1ccc2ncnc(N3CCN(Cc4ccc5c(c4)OCO5)CC3)c2c1`, the “hERG current change (%, negative = inhibition) at 10uM” value was -24.6%. For the molecule `COc1ccc2oc(-c3ccccc3)c(C(=O)N3CCOCC3)c2c1`, the “hERG current change (%, negative = inhibition) at 10uM” value is -8.44%. As to `COC(=O)c1ccc2nc(C)cc(Nc3ccccc3C)c2c1.Cl`, the “hERG current change (%, negative = inhibition) at 10uM” value came to -47.5%. The same measure for `CCN(CC)S(=O)(=O)c1ccc(C)c(NC(=S)N2CCN(C/C=C/c3ccccc3)CC2)c1`: -2.74%. As for `O=C(N[C@H]1CCC(=O)N(CCSc2ccc(Br)cc2)CC1)OCc1ccccc1`, the figure is -29.2%.

For `O=C(C1=C[C@@H](c2coc3ccccc3c2=O)C[C@@H](OCc2ccc(CO)cc2)O1)N1CCOCC1`, the “hERG current change (%, negative = inhibition) at 10uM” value is -24.7%.

Take `CC(=O)c1cccc(NC(=O)CCNC(=O)c2ccccc2Cl)c1`: the “hERG current change (%, negative = inhibition) at 10uM” value is reported as 11.4%.

With `Cc1ccc2cc3cc(C(=O)NCc4ccco4)oc3nc2c1`, the “hERG current change (%, negative = inhibition) at 10uM” value is reported as -1.21%. For `O=C(COC(=O)c1ncc(Cl)c(Cl)c1Cl)NNC(=O)c1ccccc1`, the “hERG current change (%, negative = inhibition) at 10uM” value stood at -1.26%. `Cc1nn2c(N3CCCC3)cc(C(C)C)nc2c1-c1ccccc1`: the “hERG current change (%, negative = inhibition) at 10uM” value is recorded as 3.92%. On to `COc1ccc(OC)c(CN2CCSCC2)c1`, for which the “hERG current change (%, negative = inhibition) at 10uM” value turned out to be 9.69%. As for `CC(=O)N1CCN(c2nc(CC(C)C)c3c(c2C#N)CCC3)CC1`, the figure is -9.82%; as for `CC(C)C(=O)Nc1ccc(NC(=O)CCc2ccccc2)cn1`, 18.4%. For the molecule `CCOc1ncccc1C(=O)NC(C)CCc1ccccc1` (stereo not shown), the “hERG current change (%, negative = inhibition) at 10uM” value is recorded as -6.92%. As for `CC1CCCC(NS(=O)(=O)c2cc(Br)cnc2N)C1C` (stereo not shown), the figure is -8.36%.
